# PNC inhibitor – blocks assembly of the perinucleolar compartment; actives 3.1% (n = 140,000); AID 2417; PC3M PTB-GFP, PNC prevalence imaging, 16 h; active compounds read low; activity change (PNC), negative = inhibition, % at 10 µM;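 active means readout at or below -70, meaning at least 70% loss of cells showing the perinucleolar compartment, a nuclear body marking cancer cells; inconclusive means readout between -30 and a set limit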;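 further: plate controls were DMSO wells for no effect and camptothecin positive control wells for full effect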
#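 PC3M cells stably expressing PTB-GFP, 750–1000 cells/well, treated 16 h at 37 °C with compound (23 nl of library stock), in duplicate. After paraformaldehyde fixation and Hoechst stain, imaged at 20x; PNC prevalence scored by image analysis.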
# HPGD block – blocks human HPGD enzyme activity; Potency, µM, inactives show at the highest dose activity change, negative = inhibition, actives largely listed as inhibitors; actives 4.3% (n = 150,000); purified HPGD, NADH fluorescence kinetic, PGE2 substrate; P15428; active means well fitted inhibition curve with a large enough effect, not every such curve was filed as active; inconclusive means small, poorly fitted or top-dose-only effect, or another doubt; inactive means no such curve, though single readings can be large or run the other way; further: potency means the concentration at half of the fitted maximal effect
# Target sequence (P15428 whole entry, looked up): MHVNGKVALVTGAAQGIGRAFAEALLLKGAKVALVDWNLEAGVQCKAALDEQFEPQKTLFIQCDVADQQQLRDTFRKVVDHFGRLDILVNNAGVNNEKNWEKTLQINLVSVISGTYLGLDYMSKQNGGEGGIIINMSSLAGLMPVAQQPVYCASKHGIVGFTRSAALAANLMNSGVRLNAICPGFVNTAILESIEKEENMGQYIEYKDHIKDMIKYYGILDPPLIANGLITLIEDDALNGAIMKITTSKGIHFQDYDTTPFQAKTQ
#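 NADH formation kinetics: reaction with 30 uM PGE2 and 1 mM NAD+ (final), 20 nM enzyme, Tris-HCl pH 8 with Tween 20, after 15 min compound preincubation at room temperature. Fluorescence change, last versus first of five reads.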
# IMPase inh – IMPase inhibition in cells | CHO-M1 cells, IP1 accumulation, HTRF TR-FRET ratio | 120,000 tested, under 10 active | AID 901 | inhibition (IP1 accumulation), % at 46.1 µM; active means well fitted curve in the direction sought with a large enough effect in the signal ratio, not every such curve was filed as active; inconclusive means small, poorly fitted or top-dose-only effect, or a change in a side signal; inactive means no such curve, though single readings can be large or run the other way; the % refers to the signal ratio;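 further: cells stimulated with carbachol in lithium chloride buffer; plate controls were DMSO basal wells for no effect and reference inhibitor wells for full effect; higher means more IMPase inhibition seen as more IP1 and lower FRET ratio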
# Target sequence (P97697 whole entry, looked up): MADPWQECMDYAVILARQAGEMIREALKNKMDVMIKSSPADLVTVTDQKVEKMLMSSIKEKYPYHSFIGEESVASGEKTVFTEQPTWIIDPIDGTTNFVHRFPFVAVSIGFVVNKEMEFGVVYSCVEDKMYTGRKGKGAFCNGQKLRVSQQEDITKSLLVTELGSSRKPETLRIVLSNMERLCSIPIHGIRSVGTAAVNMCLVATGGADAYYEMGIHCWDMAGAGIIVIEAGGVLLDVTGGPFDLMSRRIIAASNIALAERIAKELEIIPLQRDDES
#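 Measured: the HTRF emission ratio (665/620 nm) plus the 620 nm donor channel, each fitted to the Hill equation to give AC50. Cells were CHO-M1 given compounds up to 46 uM and a 30 min carbachol stimulation at 37C.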
# ALOX15B inhib – inhibitors of human 15-lipoxygenase 2 (ALOX15B). O15296. purified 15hLO-2, xylenol orange hydroperoxide absorbance. Potency, µM (top dose mostly 57.1 µM), inactives show at the top dose activity change, negative = inhibition, usual class: inhibitors. actives 0.56% (n = 110,000). AID 881; further: potency means the concentration at half of the fitted maximal effect; nearly all actives have a fitted effect of over 60% in size
#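 Screening format was qHTS against 50 nM purified 15hLO-2 in Hepes pH 7.5 with detergent. Activity follows hydroperoxide formation from 45 uM arachidonic acid, measured as 573:405 nm absorbance ratio of the ferric-xylenol orange complex.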
# 12-hLO inh – blocks human 12-lipoxygenase activity; Potency, µM (series often up to 57.1 µM), for the others: top-dose activity change, negative = inhibition, actives largely listed as inhibitors; purified 12-hLO, xylenol orange hydroperoxide absorbance; P18054; actives 0.12% (n = 150,000); further: potency means the concentration at half of the fitted maximal effect; nearly all actives have a fitted effect of over 55% in size
#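 Hydroperoxide formation by human 12-lipoxygenase from 40 uM arachidonic acid was followed colorimetrically via ferric-xylenol orange complex, using the 573/405 nm absorbance ratio. Enzyme concentration was 150 nM, with 30 min reaction at room temperature.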
# IMPase Li inh – IMPase inhibition in cells with lithium potentiation | CHO-M1 cells, IP1 TR-FRET (IP-One), carbachol + lithium | Potency, µM (doses to about 59.4 µM), for the others: at the highest dose activity, negative = IMPase inhibition, actives largely listed as inhibitors | actives 0.35% (n = 210,000);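 further: IP1 builds up when IMPase is blocked and the TR-FRET signal falls; potency means the concentration at half of the fitted maximal effect; plate controls were basal vehicle for no effect and high inhibitor control for full effect; nearly all actives have a fitted effect of over 50% in size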
#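 Test compounds were applied to CHO-M1 cells previously cultured for 16–30 h at 2000 per well. A small lithium amount accompanied them; after 30 min at 37C, IP1 was quantified by TR-FRET.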
# * marks the source's active call; other numbers are inactive results; ? = inconclusive; · = not tested or not shown; [ ] = dose if it differs, or a comment. Compounds with a hit are over-represented: about 5.4% of the library has one in this group of screens. Unless noted, the call rests on the fitted dose curve; in most records, active means well fitted curve in the direction sought with a large enough effect; inconclusive means small, poorly fitted or top-dose-only effect, or another doubt; inactive means no such curve, though single readings can be large; an effect the other way counts as inactive or inconclusive. Unless noted, on the % scale 0 is the no-effect control and ±100 the full control effect.
SMILES,PNC inhibitor,HPGD block,IMPase inh,ALOX15B inhib,12-hLO inh,IMPase Li inh
O=C(O)c1cc(Cl)cc(Cc2cc(Cl)cc(C(=O)O)c2O)c1O,·,?,·,-10%[11.4 µM],-1%[11.4 µM],-2%
CCn1c(NC(=O)c2ccc(F)cc2)c2ccccc2nc1=O,25,-2%,-6,0%,1%,-7%
Cc1nnc(SCC(=O)NCc2ccc3c(c2)OCO3)n1C,·,·,·,·,·,-6%
NC(N)=N/N=C(\c1ccc(Cl)cc1)C1CC1,·,-8%,·,6%[11.4 µM],5%[11.4 µM],5%
CCOC(=O)CNS(=O)(=O)c1ccc(C(=O)O)cc1,23,-7%,?,-5%,4%,-13%[38.3 µM]
O=C(O/N=C1/CCSc2ccccc21)c1ccccc1,32,18µM*,3,-8%,1%,14%[38.3 µM]
COC(=O)CSc1nc2c(c(-c3ccc(C)o3)c1C#N)CCCC2,8,?,-1,-16%,-1%,28%[38.3 µM]
COc1ccc(NC(=O)CSC2=Nc3ccccc3C3=NC(CCC(=O)NC4CCCCC4)C(=O)N23)cc1Cl (stereo not given),·,·,-3,·,·,·
CCSc1nnc(NC(=O)CC)s1,-13,-8%,9,-1%,-2%,-2%[38.3 µM]
CCOc1ccc(-n2c(C)nc3cc(C(=O)NCc4ccco4)ccc32)cc1,65,8.9µM*,2,-7%,-6%,-3%[38.3 µM]
O=C(c1cn(-c2ccccc2)nc1-c1cccs1)N1CCN(c2ccccc2)CC1,-83*,-17%,-9,18%,-9%,19%[38.3 µM]
O=C(O)C1CCCN1S(=O)(=O)c1ccccc1 (stereo not given),-23,-4%,-14,·,5%,2%
C=C(c1ccc(O)cc1)c1ccc(O)cc1,?,-10%,-1,?,-28%,22%[38.3 µM]
O=C(Nc1cc(S(=O)(=O)N2CCOCC2)ccc1O)c1ccc(NS(=O)(=O)c2ccc(Cl)s2)cc1,-134*,-14%,·,·,-7%,2%
CCN(CC)S(=O)(=O)c1ccc(NC(=S)NC(=O)CC(C)C)cc1,-83*,-15%,·,·,-6%,9%
Cc1ccccc1NC(=O)C(=O)N/N=C/c1cccc(Br)c1,-114*,-4%,·,·,4%,-7%
FC(F)(F)c1nnc2c(Sc3ccccc3)nc3ccccc3n12,-20,-12%,-11,17%,1%,-24%
COc1cccc(C2=NOC(C(=O)Nc3cccnc3)C2)c1 (stereo not given),38,-13%,-1,2%,-8%,-2%[38.3 µM]
COc1ccc(C2OC3C(CO)OC(n4cnc5c(=O)[nH]c(N)nc54)C3O2)cc1 (stereo not given),·,16µM*,·,0%,7%,6%
C=C1CC[C@H](O)C/C1=C/C=C1\CCC[C@]2(C)C([C@H](C)CCCC(C)(C)O)CC[C@@H]12 (stereo not given in full),·,·,·,·,·,-1%
COc1ccc(-c2nc3cnc(Oc4cccc(Cl)c4)nc3n(C[C@H]3CCCO3)c2=O)cc1,·,·,·,-5%,·,-8%
CCCc1nnc(-c2cc(OC)c(OC)c(OC)c2)o1,-91*,-9%,·,·,-2%,4%
Cc1cc(C)c(C)c(S(=O)(=O)NCc2ccc(C(=O)N3CCCCC3)cc2)c1C,58,2µM*,2,·,-1%,11%
CCOC(=O)c1sc2nc(N3CCOCC3)c3c(c2c1N)CCCC3,?,?,-16,-7%,-1%,-26%[38.3 µM]
CCN(CC(=O)N1CCN(C)CC1)S(=O)(=O)c1ccc(Cl)cc1,-107*,-8%,3,-4%,4%,8%[38.3 µM]
SMILES,PNC inhibitor,HPGD block,IMPase inh,ALOX15B inhib,12-hLO inh,IMPase Li inh
Cn1c(-c2c(N)n(CCc3ccccc3)c3nc4ccccc4nc23)nc2ccccc21,-11,-18%,-12,5%,-13%,-18%[38.3 µM]
CC1=C([N+](=O)[O-])C(c2cccc(Br)c2)C2=C(N1)c1ccccc1C2=O (stereo not given),-83*,16µM*,9,?,-14%,47%[38.3 µM]
CCOC(=O)N1CCN(S(=O)(=O)c2ccc3c(c2)oc(=O)n3C)CC1,-80*,2%,7,-5%,-2%,7%[38.3 µM]
CC(Cn1cnc2ccccc21)C(=O)O (stereo not given),-100*,-9%,-12,·,0%,1%
O=C(O)Cn1nc(C(F)(F)F)c2c1CCCC2,·,·,·,·,·,2%
O=C(OCC1CO1)C1CCCCC1C(=O)OCC1CO1 (stereo not given),·,1%,·,-15%,2%,11%
O=C1CCCc2nc(N3CCN(c4ccccc4)CC3)ncc21,7,-13%,-8,2%,-3%,11µM*
CCCCC1=CC2=C(OC(C)=O)C(=O)C(C)(OC(=O)c3ccc(Cl)nc3)C(=O)C2=CO1 (stereo not given),·,-7%,·,·,-3%,14%
COc1ccc(NC(=O)C2CCCO2)cc1 (stereo not given),?,25µM*,15,·,-2%,2%
Cn1cc(/C=N/NC(=O)COc2ccccc2[N+](=O)[O-])c2ccccc21,?,-8%,·,·,0%,1%
Cc1ccc(NC(=O)N2CCCN(Cc3ccc(F)cc3)C2)cc1C,?,-15%,1,53%,?,-8%[38.3 µM]
CC(C)n1c2ccccc2c2nnc(SCC(=O)Nc3ccccc3C(=O)O)nc21,·,·,·,·,·,7.9µM*
O=C(/C=C/c1ccccc1Cl)NCc1ccco1,?,14µM*,5,-5%,-4%,0%[38.3 µM]
Oc1ccccc1OCc1nc2ccccc2s1,15,13µM*,1,-25%,0%,34%[38.3 µM]
CC(C)c1ccc2nc3sc(C(=O)N4CCc5ccccc5C4)c(N)c3cc2c1,56,16µM*,1,-11%,-19%,2%[38.3 µM]
CCOC(=O)c1c(-c2cccs2)csc1NC(=O)CSc1ncn[nH]1,?,?,0,14%,4%,18%[38.3 µM]
CCOCCOC(=O)C1=C(C)Nc2ccc(C)cc2S1,-20,-25%,-3,16µM*,-16%,20%[38.3 µM]
O=C(Nc1nc(-c2cc3ccccc3oc2=O)cs1)c1ccc(Br)o1,?,?,-3,?,20µM*,17%[38.3 µM]
CCOc1ccc(CC(=O)Nc2sc(Cc3ccccc3)c(C)c2C(N)=O)cc1OCC,13,-26%,9,-20%,-2%,-9%[38.3 µM]
Cc1cc(N2CCCCC2)ccc1[N+](=O)[O-],30,22µM*,·,·,13%,6%
CCCOc1ccc(/C(O)=C2\C(=O)C(=O)N(CCCN(C)C)C23C(=O)N(C)c2ccccc23)cc1 (stereo not given),?,·,-6,-9%,-5%,·
CSc1nnc(NC(=O)CCc2ccccc2)s1,30,-24%,-6,5%,-7%,28µM*
C=CCSc1nc2c(c(=O)[nH]c(=O)n2C)n1Cc1ccc(C)cc1,?,25µM*,2,·,2%,-4%
c1ccc2cc(-c3cc(-c4cc(-c5ccc6ccccc6c5)on4)no3)ccc2c1,·,-7%,·,14%[11.4 µM],-5%[11.4 µM],-14%
O=C1c2ccccc2C(=O)c2c1ccc(C(=O)N1CCCCC1)c2NCCO,?,?,?,-1%,0%,5%[38.3 µM]
Cc1sc(NC(=O)C2CCCO2)c(C#N)c1C (stereo not given),-92*,-27%,0,-1%,8%,27%[38.3 µM]
CCOC(=O)N1CCN(C(=O)c2cccc(NC(=O)c3ccco3)c2)CC1,0,-2%,1,8%,-1%,12%[38.3 µM]
Oc1cc(O)cc(/C=C/c2ccc(O)c(O)c2)c1,·,?,·,4.5µM*,?,17%

# High-throughput results (PubChem BioAssay)
